Compound in experiment [1]: T1, CN[C@@H]1C[C@H]2O[C@@](C)([C@@H]1OC)n1c3ccccc3c3c4c(c5c6ccccc6n2c5c31)C(=O)NC4 [staurosporine]
Nature of the experiment: log2 fold change of tryptic peptide abundance, ligand vs vehicle (limited proteolysis) (log2 ratio); higher = more trypsin-susceptible (destabilized). The following applies: ligand concentration: 20 uM; sample: K562 cleared lysate; digestion: 4 min, 22 C (HT-PELSA RT4min, Orbitrap Astral).

Compound in experiment [2]: T1, staurosporine
The experiment is described as above. The following applies: ligand concentration: 20 uM; sample: mouse liver crude lysate; replicate design: treated separately.

UniProt O55137, sequence (O55137 whole entry): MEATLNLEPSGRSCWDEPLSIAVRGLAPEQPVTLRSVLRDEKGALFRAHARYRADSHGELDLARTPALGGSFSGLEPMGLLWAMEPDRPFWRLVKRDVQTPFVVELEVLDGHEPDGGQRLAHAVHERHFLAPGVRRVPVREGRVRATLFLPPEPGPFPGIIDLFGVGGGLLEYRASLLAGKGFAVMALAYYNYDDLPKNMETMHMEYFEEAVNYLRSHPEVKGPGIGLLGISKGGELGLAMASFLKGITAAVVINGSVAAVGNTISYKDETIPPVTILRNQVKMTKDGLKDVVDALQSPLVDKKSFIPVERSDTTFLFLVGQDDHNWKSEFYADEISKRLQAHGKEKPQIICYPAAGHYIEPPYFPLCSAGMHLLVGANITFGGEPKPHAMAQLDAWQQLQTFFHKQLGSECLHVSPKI
UniProt Q00623, sequence (Q00623 whole entry): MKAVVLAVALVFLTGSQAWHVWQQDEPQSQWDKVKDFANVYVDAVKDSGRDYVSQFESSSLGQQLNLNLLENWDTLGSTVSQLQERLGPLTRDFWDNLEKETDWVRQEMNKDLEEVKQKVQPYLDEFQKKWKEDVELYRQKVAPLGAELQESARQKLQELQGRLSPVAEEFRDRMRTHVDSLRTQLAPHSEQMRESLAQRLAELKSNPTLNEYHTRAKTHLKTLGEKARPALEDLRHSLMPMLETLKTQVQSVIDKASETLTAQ
UniProt Q8BH59, sequence (Q8BH59 whole entry): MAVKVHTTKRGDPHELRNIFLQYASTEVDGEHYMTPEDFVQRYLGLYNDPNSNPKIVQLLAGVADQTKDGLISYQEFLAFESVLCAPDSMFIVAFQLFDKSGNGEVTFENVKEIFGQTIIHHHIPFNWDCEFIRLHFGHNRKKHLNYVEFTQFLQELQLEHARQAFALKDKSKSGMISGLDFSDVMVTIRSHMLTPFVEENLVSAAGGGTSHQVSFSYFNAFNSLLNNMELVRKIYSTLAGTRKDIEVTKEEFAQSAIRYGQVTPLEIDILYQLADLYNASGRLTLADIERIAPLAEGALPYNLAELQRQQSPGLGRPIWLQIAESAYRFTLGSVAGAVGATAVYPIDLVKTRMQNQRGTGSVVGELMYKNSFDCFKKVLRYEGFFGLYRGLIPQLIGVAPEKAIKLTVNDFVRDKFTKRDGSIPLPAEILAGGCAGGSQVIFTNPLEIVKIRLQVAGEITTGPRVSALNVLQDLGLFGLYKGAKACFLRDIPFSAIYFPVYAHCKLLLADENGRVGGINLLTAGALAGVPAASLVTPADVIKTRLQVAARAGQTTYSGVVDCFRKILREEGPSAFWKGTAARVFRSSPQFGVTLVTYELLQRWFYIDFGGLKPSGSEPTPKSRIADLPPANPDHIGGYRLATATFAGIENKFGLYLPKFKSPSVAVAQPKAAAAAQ
UniProt Q5SRE5, sequence (Q5SRE5 whole entry): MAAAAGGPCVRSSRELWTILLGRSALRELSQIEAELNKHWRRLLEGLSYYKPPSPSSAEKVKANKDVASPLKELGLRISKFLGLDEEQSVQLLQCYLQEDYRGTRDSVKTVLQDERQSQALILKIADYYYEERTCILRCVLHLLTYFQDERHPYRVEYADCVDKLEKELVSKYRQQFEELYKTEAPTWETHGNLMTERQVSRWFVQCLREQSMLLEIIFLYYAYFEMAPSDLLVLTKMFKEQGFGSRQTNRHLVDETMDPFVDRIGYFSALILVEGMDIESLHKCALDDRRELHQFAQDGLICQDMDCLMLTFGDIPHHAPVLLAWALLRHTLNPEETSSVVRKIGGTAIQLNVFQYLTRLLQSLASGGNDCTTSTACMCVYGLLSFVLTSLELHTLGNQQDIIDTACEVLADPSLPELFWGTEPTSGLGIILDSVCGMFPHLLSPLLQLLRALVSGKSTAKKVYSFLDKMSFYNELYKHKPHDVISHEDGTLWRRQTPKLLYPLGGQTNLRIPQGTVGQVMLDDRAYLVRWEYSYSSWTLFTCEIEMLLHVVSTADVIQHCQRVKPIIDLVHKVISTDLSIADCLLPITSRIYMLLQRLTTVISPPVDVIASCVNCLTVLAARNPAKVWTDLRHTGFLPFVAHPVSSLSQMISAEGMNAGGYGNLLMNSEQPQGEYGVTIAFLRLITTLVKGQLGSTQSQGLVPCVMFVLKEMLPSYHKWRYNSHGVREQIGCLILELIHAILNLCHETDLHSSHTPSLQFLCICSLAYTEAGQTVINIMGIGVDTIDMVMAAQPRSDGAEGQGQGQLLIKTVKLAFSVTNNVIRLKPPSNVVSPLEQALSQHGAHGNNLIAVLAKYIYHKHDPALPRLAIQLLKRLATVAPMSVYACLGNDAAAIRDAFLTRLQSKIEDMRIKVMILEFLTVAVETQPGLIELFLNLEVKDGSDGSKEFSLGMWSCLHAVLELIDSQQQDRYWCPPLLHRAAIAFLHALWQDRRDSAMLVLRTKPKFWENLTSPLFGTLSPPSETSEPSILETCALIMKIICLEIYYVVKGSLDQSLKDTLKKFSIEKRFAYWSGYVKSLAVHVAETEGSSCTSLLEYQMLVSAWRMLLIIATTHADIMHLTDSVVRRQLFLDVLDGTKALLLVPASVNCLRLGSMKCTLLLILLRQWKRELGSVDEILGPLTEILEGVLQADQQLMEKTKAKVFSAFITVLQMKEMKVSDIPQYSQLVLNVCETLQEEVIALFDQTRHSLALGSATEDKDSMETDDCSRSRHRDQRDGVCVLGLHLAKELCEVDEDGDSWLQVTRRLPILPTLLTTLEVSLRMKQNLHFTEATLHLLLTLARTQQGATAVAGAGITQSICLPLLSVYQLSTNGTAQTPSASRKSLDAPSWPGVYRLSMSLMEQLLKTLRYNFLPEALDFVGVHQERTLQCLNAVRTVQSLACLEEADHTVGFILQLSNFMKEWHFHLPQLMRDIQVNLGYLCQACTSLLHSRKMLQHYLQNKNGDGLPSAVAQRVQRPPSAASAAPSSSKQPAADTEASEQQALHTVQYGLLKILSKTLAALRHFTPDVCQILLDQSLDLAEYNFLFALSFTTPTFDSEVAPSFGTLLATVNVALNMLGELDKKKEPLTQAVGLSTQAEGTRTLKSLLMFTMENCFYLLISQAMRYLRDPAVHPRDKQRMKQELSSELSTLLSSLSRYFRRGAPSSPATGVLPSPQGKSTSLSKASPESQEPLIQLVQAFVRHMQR
UniProt Q7TT50, sequence (Q7TT50 whole entry): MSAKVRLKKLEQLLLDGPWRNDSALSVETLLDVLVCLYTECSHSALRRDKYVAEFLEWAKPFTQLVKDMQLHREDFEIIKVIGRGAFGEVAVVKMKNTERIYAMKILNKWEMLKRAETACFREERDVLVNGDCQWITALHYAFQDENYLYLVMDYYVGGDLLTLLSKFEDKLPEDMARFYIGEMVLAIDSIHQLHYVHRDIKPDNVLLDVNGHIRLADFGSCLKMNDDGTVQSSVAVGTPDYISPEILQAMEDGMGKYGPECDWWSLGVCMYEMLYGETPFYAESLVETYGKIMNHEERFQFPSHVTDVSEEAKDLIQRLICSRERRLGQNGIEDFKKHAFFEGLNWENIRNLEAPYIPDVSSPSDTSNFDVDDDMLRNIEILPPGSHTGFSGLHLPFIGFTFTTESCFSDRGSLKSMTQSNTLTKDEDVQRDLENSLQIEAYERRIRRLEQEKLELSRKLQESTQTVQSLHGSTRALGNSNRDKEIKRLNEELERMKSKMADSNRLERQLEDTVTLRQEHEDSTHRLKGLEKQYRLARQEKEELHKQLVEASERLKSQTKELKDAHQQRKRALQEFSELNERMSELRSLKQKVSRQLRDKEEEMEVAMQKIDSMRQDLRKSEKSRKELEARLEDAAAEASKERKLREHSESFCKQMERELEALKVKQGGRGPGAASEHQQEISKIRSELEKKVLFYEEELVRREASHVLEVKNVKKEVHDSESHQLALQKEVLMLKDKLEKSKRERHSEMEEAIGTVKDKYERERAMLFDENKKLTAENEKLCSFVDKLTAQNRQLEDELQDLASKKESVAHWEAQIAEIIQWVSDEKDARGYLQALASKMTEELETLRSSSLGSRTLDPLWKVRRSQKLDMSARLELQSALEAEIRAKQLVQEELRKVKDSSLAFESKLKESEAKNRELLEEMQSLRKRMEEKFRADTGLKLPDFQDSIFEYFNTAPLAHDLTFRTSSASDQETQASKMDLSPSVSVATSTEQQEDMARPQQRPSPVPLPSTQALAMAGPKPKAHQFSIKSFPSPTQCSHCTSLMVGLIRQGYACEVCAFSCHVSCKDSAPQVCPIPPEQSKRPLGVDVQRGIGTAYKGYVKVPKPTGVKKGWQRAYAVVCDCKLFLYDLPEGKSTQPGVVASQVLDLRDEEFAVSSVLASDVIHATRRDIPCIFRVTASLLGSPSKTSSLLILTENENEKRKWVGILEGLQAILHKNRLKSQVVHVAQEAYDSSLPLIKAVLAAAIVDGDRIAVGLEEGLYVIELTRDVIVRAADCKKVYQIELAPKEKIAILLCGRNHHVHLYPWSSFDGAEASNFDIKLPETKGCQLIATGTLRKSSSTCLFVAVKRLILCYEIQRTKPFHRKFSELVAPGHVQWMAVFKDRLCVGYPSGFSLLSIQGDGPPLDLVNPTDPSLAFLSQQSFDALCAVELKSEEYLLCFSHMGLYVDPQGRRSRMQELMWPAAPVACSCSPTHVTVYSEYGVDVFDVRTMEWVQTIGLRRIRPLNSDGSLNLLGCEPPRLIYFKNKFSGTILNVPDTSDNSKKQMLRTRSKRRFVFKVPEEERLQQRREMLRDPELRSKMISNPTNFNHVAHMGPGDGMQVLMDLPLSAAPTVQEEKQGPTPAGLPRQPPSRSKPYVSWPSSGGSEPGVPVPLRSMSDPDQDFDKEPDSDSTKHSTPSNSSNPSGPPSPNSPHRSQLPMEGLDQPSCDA
UniProt Q9D2C7, sequence (Q9D2C7 whole entry): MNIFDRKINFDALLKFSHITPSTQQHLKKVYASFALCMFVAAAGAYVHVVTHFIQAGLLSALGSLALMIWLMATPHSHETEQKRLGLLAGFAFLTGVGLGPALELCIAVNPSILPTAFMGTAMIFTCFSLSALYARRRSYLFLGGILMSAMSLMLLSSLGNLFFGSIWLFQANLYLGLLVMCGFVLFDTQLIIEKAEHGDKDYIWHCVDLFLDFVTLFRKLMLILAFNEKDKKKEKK

Take “NUP188 (peptide sequence: HTLNPEETSSVVR, peptide start residue: 331) (UniProt Q5SRE5)”: the log2 fold change in experiment [1] was determined as 1.1. Regarding “UniProt Q9BVG4 (peptide sequence: LISSVDPQFLK, peptide start residue: 53)”, the log2 fold change in experiment [1] was -0.658. Take “PRKAR1B (peptide sequence: NVLFAHLDDNER, peptide start residue: 135) (UniProt P31321)”: the log2 fold change in experiment [1] was found to be 1.02. On the same count and under the same terms, then “UniProt Q13188 (peptide sequence: AIFMIPTNPPPTFR, peptide start residue: 232)”, with -3.02; and “UniProt Q15208 (peptide sequence: VMEEEGLKDEEKR, peptide start residue: 51)”, with 0.382. The same measure, in the same setting: then “MARS (peptide sequence: SCPVVQSSQHLFLDLPK, peptide start residue: 440) (UniProt P56192)”, with 0.233; and “MAST4 (peptide sequence: LTDFGLSK, peptide start residue: 209) (UniProt O15021)”, with -0.745.

On to “HERC1 (peptide sequence: VMTCVWCNKK, peptide start residue: 3431) (UniProt Q15751)”, for which the log2 fold change in experiment [1] stood at 0.958. The same measure, in the same setting: then “LATS1 (peptide sequence: QQSASYIPK, peptide start residue: 1021) (UniProt O95835)”, with -2.87; and “POLR3A (peptide sequence: ISHICFGMK, peptide start residue: 15) (UniProt O14802)”, with 0.539; and “PDS5A (peptide sequence: SHDPEEAIRHDVIVTIITAAK, peptide start residue: 369) (UniProt Q29RF7)”, with 0.622. Take “UniProt O55137 (peptide sequence: GLAPEQPVTLR, peptide start residue: 25)”: in experiment [2], the log2 fold change is -0.292.

With “UniProt Q6XUX1 (peptide sequence: SLQDVLLHR, peptide start residue: 640)”, the log2 fold change in experiment [2] was -1.84.

Turning to “UniProt O08605 (peptide sequence: GLPTPQVLQR, peptide start residue: 341)”, in experiment [2], the log2 fold change was 1.06. The same measure, in the same setting: then “UniProt Q9D2C7 (peptide sequence: MNIFDRK, peptide start residue: 1)”, with 0.348; and “UniProt Q8VDM4 (peptide sequence: SETELKDTYAR, peptide start residue: 546)”, with -1.29; and “UniProt P22315 (peptide sequence: LFLDRDLMTLPIQNK, peptide start residue: 91)”, with -1.03.

For the target “UniProt O55047 (peptide sequence: YLLLHLLGR, peptide start residue: 408)”, in experiment [2], the log2 fold change is -1.75. Consider “UniProt Q99MK8 (peptide sequence: DLKPANILLDEHGHVR, peptide start residue: 317)”, for which the log2 fold change in experiment [2] was -0.735. Still for that read-out and setting: then “UniProt Q91VJ4 (peptide sequence: DTGHVYAMK, peptide start residue: 110)”, with -3.23; and “UniProt Q8BH59 (peptide sequence: LQVAGEITTGPR, peptide start residue: 457)”, with 0.568; and “UniProt Q00623 (peptide sequence: TQLAPHSEQMR, peptide start residue: 184)”, with 0.455. In the case of “UniProt O70551 (peptide sequence: SAEHYTETALDEIR, peptide start residue: 113)”, in experiment [2], the log2 fold change is -2.75.

As to “UniProt Q91YX5 (peptide sequence: DQQLLVLKK, peptide start residue: 157)”, in experiment [2], the log2 fold change was determined as 0.642. In the case of “UniProt Q7TT50 (peptide sequence: FQFPSHVTDVSEEAK, peptide start residue: 300)”, in experiment [2], the log2 fold change is -1.06. On the same count and under the same terms, then “UniProt Q5EG47 (peptide sequence: DLKPENVLLDAHMNAK, peptide start residue: 150)”, with -4.22; and “UniProt P47962 (peptide sequence: GAVDGGLSIPHSTK, peptide start residue: 165)”, with 0.536; and “UniProt Q9DBM2 (peptide sequence: VGIPVVAVESDPKQLDTAKK, peptide start residue: 317)”, with 0.344. For “UniProt Q62445 (peptide sequence: RFECPECSKR, peptide start residue: 704)”, the log2 fold change in experiment [2] is -1.

With “UniProt Q91VF2 (peptide sequence: TSNMENIK, peptide start residue: 105)”, the log2 fold change in experiment [2] was determined as 0.598.

The record behind these values is the supplement of paper PMC12819154, “High-throughput peptide-centric local stability assay extends protein–ligand identification to membrane proteins, tissues and bacteria” (Nature Structural & Molecular Biology, 2025).
